PubChem BioAssay AID1159580 (chemical genetic matrix, 2015)
Where “and” joins values, the source holds several entries; their conditions need not be identical. Equal entries are not always repeated. About 2,000 (36%) of roughly 5,500 compounds were called active. About 18% were inconclusive and are not listed. This is one part of the list. A number with no mark means an inactive call. Cut-off read from the data, not from the text of the source: active = normalized growth mostly below about 0.91 (no sharp cut-off); inconclusive = no clear call, values can overlap the other calls; inactive = mostly above about 0.92.

Assay: chemical genetic growth profiling, strain panel (AID 1159580);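 note: tested at 20 µM; growth read once vehicle control cultures reached saturation at 30 °C; 1 = growth at the plate median or of vehicle wells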
Settings: S. cerevisiae deletion strains, growth OD

Which results are given for `O=C(Nc1ccccc1)Nc1ccccc1`?
normalized growth (locus YAL021C, strain ccr4, stronger effect = lower value): 0.977; normalized growth (locus YAL026C, strain drs2, stronger effect = lower value): 0.951; normalized growth (locus YAL030W, strain snc1, stronger effect = lower value): 0.992; normalized growth (locus YBL061C, strain skt5, stronger effect = lower value): 0.967; normalized growth (locus YBR009C, strain hhf1, stronger effect = lower value): 0.957; normalized growth (locus YBR021W, strain FUR4, stronger effect = lower value): 0.935; normalized growth (locus YBR023C, strain chs3, stronger effect = lower value): 0.954; normalized growth (locus YBR171W, strain sec66, stronger effect = lower value): 0.954; normalized growth (locus YBR229C, strain ROT2, stronger effect = lower value): 1; normalized growth (locus YBR231C, strain swc5, stronger effect = lower value): 0.942; normalized growth (locus YBR279W, strain paf1, stronger effect = lower value): 0.973; normalized growth (locus YCL011C, strain gbp2, stronger effect = lower value): 0.93; normalized growth (locus YCL016C, strain dcc1, stronger effect = lower value): 0.943; normalized growth (locus YCL029C, strain bik1, stronger effect = lower value): 1.02; normalized growth (locus YCL069W, strain vba3, stronger effect = lower value): 0.983; normalized growth (locus YCR088W, strain abp1, stronger effect = lower value): 0.971; normalized growth (locus YDL005C, strain med2, stronger effect = lower value): 0.956; normalized growth (locus YDL035C, strain GPR1, stronger effect = lower value): 1.1; normalized growth (locus YDL040C, strain nat1, stronger effect = lower value): 0.978; normalized growth (locus YDL074C, strain BRE1, stronger effect = lower value): 1.28 [resistant] (active); normalized growth (locus YDL101C, strain DUN1, stronger effect = lower value): 0.998; normalized growth (locus YDL185W, strain tfp1, stronger effect = lower value): 0.99; normalized growth (locus YDL192W, strain arf1, stronger effect = lower value): 0.978; normalized growth (locus YDR001C, strain nth1, stronger effect = lower value): 0.968; normalized growth (locus YDR069C, strain doa4, stronger effect = lower value): 0.964; normalized growth (locus YDR101C, strain arx1, stronger effect = lower value): 0.983; normalized growth (locus YDR137W, strain rgp1, stronger effect = lower value): 0.955; normalized growth (locus YDR150W, strain NUM1, stronger effect = lower value): 1.03; normalized growth (locus YDR159W, strain sac3, stronger effect = lower value): 1.04; normalized growth (locus YDR162C, strain NBP2, stronger effect = lower value): 1.1; normalized growth (locus YDR195W, strain ref2): 0.991; normalized growth (locus YDR297W, strain sur2, stronger effect = lower value): 0.969; normalized growth (locus YDR318W, strain mcm21, stronger effect = lower value): 0.989; normalized growth (locus YDR334W, strain swr1, stronger effect = lower value): 0.959; normalized growth (locus YDR335W, strain msn5, stronger effect = lower value): 0.952; normalized growth (locus YDR388W, stronger effect = lower value): 0.991; normalized growth (locus YDR392W, strain spt3, stronger effect = lower value): 0.932; normalized growth (locus YDR502C, strain sam2, stronger effect = lower value): 0.977; normalized growth (locus YEL003W, strain gim4, stronger effect = lower value): 0.977; normalized growth (locus YEL037C, strain rad23, stronger effect = lower value): 0.97; normalized growth (locus YEL061C, strain CIN8 (second series), stronger effect = lower value): 0.97; normalized growth (locus YER015W, strain faa2, stronger effect = lower value): 0.957; normalized growth (locus YER016W, strain bim1, stronger effect = lower value): 0.962; normalized growth (locus YER110C, stronger effect = lower value): 0.967; normalized growth (locus YER111C, strain swi4, stronger effect = lower value): 0.974; normalized growth (locus YER155C, strain BEM2 (second series), stronger effect = lower value): 0.978; normalized growth (locus YER155C, strain BEM2, stronger effect = lower value): 1.01; normalized growth (locus YER167W, strain BCK2, stronger effect = lower value): 1; normalized growth (locus YFR010W, strain ubp6, stronger effect = lower value): 0.987; normalized growth (locus YGL078C, strain dbp3, stronger effect = lower value): 0.98; normalized growth (locus YGL086W, strain mad1, stronger effect = lower value): 0.977; normalized growth (locus YGL167C, strain pmr1, stronger effect = lower value): 0.972; normalized growth (locus YGL173C, strain kem1, stronger effect = lower value): 0.97; normalized growth (locus YGL227W, strain vid30, stronger effect = lower value): 0.967; normalized growth (locus YGL240W, strain doc1, stronger effect = lower value): 0.915; normalized growth (locus YGL248W, strain PDE1, stronger effect = lower value): 1.08; normalized growth (locus YGL253W, strain hxk2, stronger effect = lower value): 0.924; normalized growth (locus YGR078C, strain PAC10, stronger effect = lower value): 1.07; normalized growth (locus YGR135W, strain pre9, stronger effect = lower value): 0.985; normalized growth (locus YGR252W, strain gcn5, stronger effect = lower value): 0.91; normalized growth (locus YHR013C, strain ard1, stronger effect = lower value): 0.945; normalized growth (locus YHR027C, strain rpn1, stronger effect = lower value): 0.967; normalized growth (locus YHR030C, strain SLT2, stronger effect = lower value): 1.01 and 1.02; normalized growth (locus YHR079C, strain IRE1 (second series), stronger effect = lower value): 0.995; normalized growth (locus YHR079C, strain IRE1, stronger effect = lower value): 1; normalized growth (locus YHR094C, strain hxt1, stronger effect = lower value): 0.975; normalized growth (locus YHR129C, strain ARP1, stronger effect = lower value): 0.997; normalized growth (locus YHR142W, strain chs7, stronger effect = lower value): 0.887; normalized growth (locus YHR200W, strain rpn10, stronger effect = lower value): 0.997; normalized growth (locus YIL066C, strain RNR3, stronger effect = lower value): 0.996; normalized growth (locus YIL073C, strain SPO22, stronger effect = lower value): 1.38 [resistant] (active); normalized growth (locus YIL125W, strain kgd1, stronger effect = lower value): 0.977; normalized growth (locus YIR030C, strain dcg1, stronger effect = lower value): 0.975; normalized growth (locus YJL092W, strain hpr5, stronger effect = lower value): 0.969; normalized growth (locus YJL095W, strain BCK1 (second series), stronger effect = lower value): 0.991; normalized growth (locus YJL095W, strain BCK1, stronger effect = lower value): 1.09 and 1; normalized growth (locus YJL115W, strain asf1, stronger effect = lower value): 0.932; normalized growth (locus YJL129C, strain trk1, stronger effect = lower value): 0.998; normalized growth (locus YJL134W, strain LCB3, stronger effect = lower value): 1; normalized growth (locus YJL154C, strain vps35, stronger effect = lower value): 0.965; normalized growth (locus YJL164C, strain tpk1, stronger effect = lower value): 0.961; normalized growth (locus YJL166W, strain qcr8, stronger effect = lower value): 0.952; normalized growth (locus YJL168C, strain set2, stronger effect = lower value): 0.98; normalized growth (locus YJL187C, strain SWE1 (second series), stronger effect = lower value): 0.99; normalized growth (locus YJR066W, strain TOR1, stronger effect = lower value): 0.95
